# Measured values from the OligoGym collection.
# Tests used:
# Assay in all cases: pooled miR-30 sensor sort-seq; sequence = guide strand
# Details in all cases: shRNA
# TNFAIP6 = target: TNFAIP6
# TNPO2 = target: TNPO2
# TRAPPC2 = target: TRAPPC2
# TRIM38 = target: TRIM38
# TRMT1 = target: TRMT1
# TSC1 = target: TSC1
# TSPYL2 = target: TSPYL2
# TSPAN8 = target: TSPAN8
# TSPAN3 = target: TSPAN3
# TSEN34 = target: TSEN34
# TSPY2 = target: TSPY2
# Further: reference of the scale not given here.
sequence,measurement,setting,value
TACTTGAGTCTAATGTGCCAGT,sensor-assay potency score (higher = more potent),TNFAIP6,-0.543
TGAAGCATCACTTAGAAACTTC,sensor-assay potency score (higher = more potent),TNFAIP6,0.148
TTGTTCTTGAGGATGAGGCCAC,sensor-assay potency score (higher = more potent),TNPO2,-0.289
TTCTCTAGAATTGCTGACCCAG,sensor-assay potency score (higher = more potent),TNPO2,-0.678
ATGAGCTATGAACTGGTTCAGA,sensor-assay potency score (higher = more potent),TRAPPC2,-1.51
TTTATTCCATCTTCTTGTCTTA,sensor-assay potency score (higher = more potent),TRAPPC2,-0.31
TAAACCTGGAAATAGGGCCGGA,sensor-assay potency score (higher = more potent),TRIM38,-0.714
TTAGTTATTCGCATTGCTGTGG,sensor-assay potency score (higher = more potent),TRIM38,0.226
TTGAGCTGGACATTCCGGCGTA,sensor-assay potency score (higher = more potent),TRMT1,0.567
TTGCGTGTCCTTCTCTCCTGGA,sensor-assay potency score (higher = more potent),TRMT1,-0.847
TATTTAACAACATCAGCCGAGA,sensor-assay potency score (higher = more potent),TSC1,-0.654
TTGACAATCACCATGTTTGTGA,sensor-assay potency score (higher = more potent),TSPYL2,0.272
TATAGCACCGCAGCATCCCAGG,sensor-assay potency score (higher = more potent),TSPAN8,-1.12
TTTCTTTGAACCAATCTGTATT,sensor-assay potency score (higher = more potent),TSPAN3,-1.05
TTCTGTGACAAAAACCAAGAGC,sensor-assay potency score (higher = more potent),TSPAN3,-0.255
TTGCTCTGTAAACATATCCCAA,sensor-assay potency score (higher = more potent),TSPAN3,-1.02
TTGCTTGAGAGTCATTGCTTAC,sensor-assay potency score (higher = more potent),TSPAN8,-1.33
TCTGTAGATACTGTAGCGCAGC,sensor-assay potency score (higher = more potent),TSEN34,-0.735
TCTAGTTTCTGCTTCTTAGCAG,sensor-assay potency score (higher = more potent),TSEN34,0.419
TCTCTGTAGATACTGTAGCGCA,sensor-assay potency score (higher = more potent),TSEN34,-0.97
TCGGGCATCAGCAGCAGCGGGA,sensor-assay potency score (higher = more potent),TSEN34,-1.31
TTGAGAGTCATTGCTTACTCGT,sensor-assay potency score (higher = more potent),TSPAN8,-0.804
TCTCTGTCGTCATCATCGCTGC,sensor-assay potency score (higher = more potent),TSPYL2,-0.7
TCCTGCACAGCCTCCATCCTGA,sensor-assay potency score (higher = more potent),TSPY2,-1.01
TCTTGCAGAGATGAACACGATG,sensor-assay potency score (higher = more potent),TSPY2,-0.976
AACCACTACAACAACTTCTGTG,sensor-assay potency score (higher = more potent),TSPAN3,0.151
TAGATTTGAAAACAGCTCCTAG,sensor-assay potency score (higher = more potent),TSPAN8,-0.482
TATGAAAAACAACAGAAGCATG,sensor-assay potency score (higher = more potent),TSPAN8,-1.79
TAGGATACCTGTCGCCACCTGC,sensor-assay potency score (higher = more potent),TSPAN8,-0.685
TCATTGTCACTGTCGCTGCTGT,sensor-assay potency score (higher = more potent),TSPYL2,-0.335
